PubChem BioAssay (EPA / NIEHS)
Activity calls are given as the source filed them. How the source made its calls: active means hit-call score of the fitted dose curve at least 0.9, where 1 is the maximum; inactive means score below 0.9.

assay: BSK_BT_Bcell_Proliferation: Viability Assessment in the BioMAP Diversity Plus: BT Assay for B cell Proliferation (AID 2284227); details: primary human B cells with PBMC
In short: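 Using a human primary B cell–PBMC co-culture, the assay measures total protein by sulforhodamine B absorbance as a gauge of proliferation after 72 h. Analysis followed the positive fitting direction with DMSO as baseline.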

SMILES | outcome | AC50
CC(=O)/C=C/C1=C(C)CCCC1(C)C | inactive | 
c1ccc2c(c1)c1cccc3ccc4cccc2c4c31 | inactive | 
CNC[C@H](O)c1cccc(O)c1 | inactive | 
CCCCCCCCCC=O | inactive | 
CCCCC/C=C/C=C/C=O |  | 20.1 µM (active)
CC(C)c1ccc(C(C)C)cc1 | inactive | 
CCc1c(C)cc(N)c(CC)c1N | inactive | 
CC(=O)O[C@]1(C(C)=O)CC[C@H]2[C@@H]3C[C@H](C)C4=CC(=O)CC[C@]4(C)[C@H]3CC[C@@]21C | inactive | 
C=C[Si](OCC)(OCC)OCC | inactive | 
Cc1ccc(O)c(C(C)(C)C)c1 | inactive | 
CC(C)Oc1ccccc1O | inactive | 
CN(CCOc1ccc(CC2SC(=O)NC2=O)cc1)c1ccccn1 (configuration not stated) | inactive | 
O=C=NC1CCC(CC2CCC(N=C=O)CC2)CC1 (configuration not stated) |  | 31.2 µM (active)
c1ccc2sc(SN(C3CCCCC3)C3CCCCC3)nc2c1 | inactive | 
Cc1ccc(Nc2ccc(O)c3c2C(=O)c2ccccc2C3=O)cc1 | inactive | 
COC(=O)c1ccc(C)cc1 | inactive | 
N#Cc1ccc(CC(=NNC(=O)Nc2ccc(OC(F)(F)F)cc2)c2cccc(C(F)(F)F)c2)cc1 | inactive | 
O=[N+]([O-])c1cc(C(F)(F)F)ccc1Cl | inactive | 
C=C(C)C(=O)O[C@H]1C[C@@H]2CC[C@@]1(C)C2(C)C | inactive | 

SMILES | outcome | AC50
Nc1cc([N+](=O)[O-])ccc1Cl | inactive | 
C#C[C@]1(O)CC[C@H]2[C@@H]3CCC4=Cc5oncc5C[C@]4(C)[C@H]3CC[C@@]21C |  | 33.1 µM (active)
CCn1c2ccccc2c2cc(N)ccc21 |  | 13.1 µM (active)
CCCCCCCCCCCCCCCCCC(=O)OCC(CC)CCCC (configuration not stated) | inactive | 
CCCCC(CC)COCCC#N (configuration not stated) | inactive | 
CC(=O)Nc1ccccc1O | inactive | 
O=C(O)c1cn(-c2ccc(F)cc2)c2cc(N3CCNCC3)c(F)cc2c1=O | inactive | 
O=P(c1ccccc1)(c1ccccc1)c1ccccc1 | inactive | 
CCCCC(CC)COC(=O)/C=C\C(=O)OCC(CC)CCCC (configuration not stated) |  | 20 µM (active)
O=C(O)c1cn(C2CC2)c2cc(N3CCNCC3)c(F)cc2c1=O | inactive | 
CC(C)(COC(=O)c1ccccc1)COC(=O)c1ccccc1 | inactive | 
Cc1ccc2n[nH]nc2c1 | inactive | 
O=C1CCCCCCCCCCCCCCO1 |  | 34.9 µM (active)
CC1CCC(C(C)CS)CC1S (configuration not stated) | inactive | 
CC1COc2ccccc2N1C(=O)C(Cl)Cl (configuration not stated) |  | 14.1 µM (active)
CCCCCCCCC=O | inactive | 
O=C1OC2(c3cc(Br)c(O)c(Br)c3Oc3c2cc(Br)c(O)c3Br)c2c(Cl)c(Cl)c(Cl)c(Cl)c21 | inactive | 
BrC1CCC(Br)C(Br)CCC(Br)C(Br)CCC1Br (configuration not stated) |  | 28.4 µM (active)
